Data as given in the supplement of paper PMC12632987.

B1: uchl1_199_7510 (protein)
chain: SSRTESIARNMAGRLLRYIMDPETARERARRLARRLITRRPGLSVEELTETFQLLVEYVAAERDPAVTRAVTDALVEAVREELGDEAAAAAVRARAEELL
B2: uchl1_199_7517 (protein)
chain: MSREDDIARYMAGPFLLSNGSPEVVRARARERTRRLIRTRKDLSPEELTEIMVRFVEILAAHRDPETVRAATEGIVEAILEELGDEEAARRVRARAEELL
B3: uchl1_179_7504 (protein)
chain: ARRLVRIRATIVFPRSTTREEALAVARRIHAALKELGVTGLINLRVSRYNPENNPEHPDRMVIRLGLVVPEELADAVEAAIRALAAEAGAEIEIEREAIA
B4: uchl1_179_7503 (protein)
chain: AMKKVRIRATITFPKSTTMEQALAVAKEIAAALKELGVTGVSRIVVSRYNPENDPAHPDHMVITIGLVVPEEKAEAVIEAIKEIAAKAGAEVEIETEEVA
B5: uchl1_199_7513 (protein)
chain: MTRAESIARQVGGRLLSGIGSPEVLAARAARLLRLVLERLPDLPDEELLEAVRLLLRAIAAERSPEAFDAVAAALTAVLQEERGIGERMAAIAAEVRAEA
B6: uchl1_199_7505 (protein)
chain: SSRTEDIARNMAGRLLRYIRSPEVLAERARRLTRELIERQTHLSVEEITETLKLLVTYIHAERSPEETRAATDAIVEAVRELLGDEAAAAAIRAHTEALL
B7: uchl1_199_7508 (protein)
chain: SSKTEDIARNMAGRLLRYIRSPEVLAARARRLTERLIREQTHLSVEEITETFLLLVDYVHANRSPEQTRAVTDAIVEAVERELGDEEAAKRIREHTESLL
B8: uchl1_199_7518 (protein)
chain: MSREEDIARYMAGPFLFSNGSPEVVRARAYRLTVRLIRTRKDLSREELTAILVRFVEILAANRDPETVRAATEGIVEAVLEELGDEESAARIRAAAEALL
B9: uchl1_199_7509 (protein)
chain: SSKTRSIAINMAGRLLRYIMDPETARERALRLARELITRRPGLSVEEITETFELLVRLVAAERDPETVRAVTDAIVEAILELLGDEEAAARVRATAEALV
B10: uchl1_199_7511 (protein)
chain: MTKEEDIARNMAGRLLRYELDPEKVRERARRLATLLVERLSHLSVEEITETFLILVELVAKENNPEVLRAVTEAIVEVVRERLGDEEAARRIRERAEELA
B11: uchl1_199_7515 (protein)
chain: MTRAESIAAQLGGRLLSGIYSPEVLAARAAALWADVLRRLSDLPDEELLEAFRILLEALAAAVDEASARAAAEAIVAVLAEERGIGERARAIADEVLAAR
B12: uchl1_199_7514 (protein)
chain: MSRAESIARQVGGRLLSGVGSPEVLAARAARLLREVLARLPDLPDEELLAMVRILLEAIAKNRSPETFDAVAAALIAVLQEERGIGAAAAAIAAEVRAKA
B13: uchl1_199_7506 (protein)
chain: SSKTEDIARNMAGRLLRYIRTPEVLAARARRLTRLLIERQTDLSVEEITETLLKLVELVHKERTPEETRAVTDAIVEAVLELLGDEEAARRIREHAEELL
B14: uchl1_199_7512 (protein)
chain: MSRAESIARQVGGRLLSGIGSPEVLAAKAAALLRRVLARLPDLPDETLLEMVRILLEAIARERSPEAFAAVAAALIAVLDAERGIGAEVAAIAEEVRAAA
B15: uchl1_199_7507 (protein)
chain: SSLTEDIARNMAGRLLRYIRTPEVLAARAAELTARLIREQTHLSVEELTEIFLLLVDYVHAERTPEETRAATDAIVAEVERLLGDAAAAARIRAHAAALL
B16: uchl1_199_7516 (protein)
chain: MTRAESIARMLGGRLLRGIRDPEKLAARAAELTRRMLERLANLPDETILETVRLLLEAIARERSLEDARAAGEAIVEVLAEERGIGEAARAVVDEVLAAA

Biological target: UCHL1, P09936
Test: median log2 fold change of GCK-ALFA target abundance (FLAG IP / Myc IP barcode read proportion) (log2 ratio); each designed protein is fused to an ALFA-tag nanobody in HEK293 cells to bring the named protein to FLAG-tagged glucokinase (GCK); Myc marks an untargeted standard; higher = target protein stabilised (more abundant)
Settings: target protein: 3xFLAG-MCP-GCK-ALFA reporter; HEK293 landing pad (RPLP)
Outline: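 Binders fused to an ALFA nanobody were recombined as a library into HEK293 landing-pad cells, which were induced with 2 μg mL^−1 doxycycline and then transfected to express a FLAG-tagged target and a Myc-tagged standard. After 48 h, circular RNA barcodes recovered by anti-FLAG and anti-Myc immunoprecipitation of lysates were reverse transcribed, amplified and sequenced. Each binder's target abundance is the median log2 ratio of FLAG to Myc barcode read proportions, from barcodes present at ≥10^−7 in both replicates, binders carrying ≥3 barcodes per replicate, a 10^−6 pseudocount and pooled replicates.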

Chain of UCHL1, P09936 (P09936 whole entry, looked up, the tested form may be a part): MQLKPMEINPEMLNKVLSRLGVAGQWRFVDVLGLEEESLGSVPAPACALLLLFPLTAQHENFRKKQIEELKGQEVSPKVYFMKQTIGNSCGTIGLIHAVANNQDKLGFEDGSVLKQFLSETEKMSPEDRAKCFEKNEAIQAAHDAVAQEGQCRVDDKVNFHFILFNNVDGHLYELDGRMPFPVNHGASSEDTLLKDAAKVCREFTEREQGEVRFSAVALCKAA

Binder | median log2 fold change
B1 | -0.193
B2 | 0.00596
B3 | 0.192
B4 | -0.0524
B5 | -0.209
B6 | 0.192
B7 | 0.0747
B8 | -0.219
B9 | -0.0199
B10 | -0.27
B11 | 0.16
B12 | -0.0877
B13 | 0.171
B14 | -0.679
B15 | 0.269
B16 | -0.835
